Rows were chosen to be rich in hits. Some 19% of all compounds tested hit in one or more screens of this group.
HT1080NT lethal: kills 2HG-producing HT-1080-NT fibrosarcoma cells | HT-1080-NT fibrosarcoma viability, CellTiter-Glo ATP luminescence, 48 h | Potency, µM (highest dose often 46.1 µM), for the others: at the top dose activity, negative = less viability, hits mostly cytotoxic | 360,000 tested, 1.6% active | AID 686970;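 also: NT is the 2HG producing partner of a matched IDH1 knockdown line; potency is read from the fitted curve at half-maximal effect; 0% = DMSO-treated cells and -100% = media-only wells without cells; nearly all actives have a fitted effect of over 55% in size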
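HT-1080-NT fibrosarcoma cells (2HG-overproducing), 750 cells/well in RPMI with 5% FBS, dosed after 2 h and incubated 48 h at 37C. CellTiter-Glo luminescence normalized to DMSO and no-cell wells; concentration-response curves fitted and classed.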
DT40 TDP1 CPT: DT40-hTDP1 cell growth loss with CPT; chicken DT40 Tdp1-/-;hTDP1 cells + 20 nM CPT, ATP luminescence, 48 h; 420,000 tested, 12% active; Potency, µM (highest dose often 46.2 µM), for inactives: top-dose activity change, negative = growth inhibition, most hits filed as inhibitors; also: potency is read from the fitted curve at half-maximal effect; nearly all actives have a fitted effect of over 55% in size
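Cell growth measured by CellTiter-Glo luminescence after a minimum 48 h, 37 C compound exposure with 20 nM CPT in Tdp1-knockout DT40 cells stably expressing hTDP1, seeded 400/well; qHTS titration format.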
IL-1B inflam inh: inflammasome signaling inhibition, IL-1 beta readout | THP-1 LPS/ATP IL-1B secretion, AlphaLISA, 16 h; active compounds read low | activity change, % at 57.5 µM | 360,000 tested, 4.7% active | AID 743279; in the data active = activity change below about -50%; inconclusive = mostly about -30% to -49%
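THP-1 cells pretreated 1 hr with compounds (up to 57.5 uM final), then stimulated with LPS (250 ng/mL final) plus ATP (1.25 mM final); secreted IL-1B measured by AlphaLISA after 16 hr, decreased signal indicating inhibition.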
HT1080 IDH1KD tx: kills HT-1080 cells with IDH1 knockdown | HT-1080 IDH1 knockdown viability, ATP luminescence, 48 h | Potency, µM (top dose mostly 46.1 µM), inactives show at the top dose activity, negative = toxicity, hits mostly cytotoxic | 360,000 tested, 2% active | AID 686971;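 also: potency is read from the fitted curve at half-maximal effect; 0% = DMSO wells and -100% = cell-free medium wells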
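CellTiter-Glo luminescence after 48 h compound exposure at 37 degrees C of IDH1-knockdown HT-1080 cells in 5% FBS RPMI. %Activity scaled between DMSO wells and cell-free media wells, with curves fitted and assigned curve classes.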
ELG1 DNA repair: inhibitors of ELG1-dependent DNA repair in HEK293T cells; HEK293T ELG1-luciferase reporter, luminescence, 16 h; DNA damage induced by 5-fluorouridine; Potency, µM (highest dose often 46.1 µM), for the others: top-dose activity change, negative = inhibition, actives largely listed as inhibitors; 330,000 tested, 2.3% active; AID 504467; also: potency is read from the fitted curve at half-maximal effect; nearly all actives have a fitted effect of over 55% in size
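Quantitative HTS, concentration-response format. 2,000 cells/well co-treated with 5-fluorouridine and compound, 16 hr in 5% CO2 at 37 °C; ONE-Glo luminescence read after 30 min.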
DT40 TDP1 no CPT: qHTS for Inhibitors of human tyrosyl-DNA phosphodiesterase 1 (TDP1): qHTS in cells in absence of CPT; DT40 Tdp1-/- hTDP1 cells, no CPT, ATP luminescence, 48 h; Potency, µM (top dose mostly 46.2 µM), for inactives: at the top dose activity change, negative = growth inhibition, hits mostly inhibitors; 420,000 tested, 15% active; AID 686978, 2013; also: potency is read from the fitted curve at half-maximal effect; nearly all actives have a fitted effect of over 55% in size
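Growth kinetics read by CellTiter-Glo luminescence after ≥48 hr at 37 °C. Cells: DT40 Tdp1-/- stably carrying human TDP1, 400 per well, compound exposure in the absence of CPT (DMSO vehicle).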
Numbers without * were called inactive; i = inactive; u = inconclusive; x = not tested or not shown; [ ] = another dose, or the depositor's remark. Unless noted, calls follow the shape of the dose curve; as a rule, active = well fitted curve in the direction sought with a large enough effect; inconclusive = small, poorly fitted or top-dose-only effect, or another doubt; inactive = no such curve, though single readings can be large; an effect the other way counts as inactive or inconclusive. Unless noted, % is scaled to controls: 0 for no effect and ±100 for the full control effect.

SMILES	HT1080NT lethal	DT40 TDP1 CPT	IL-1B inflam inh	HT1080 IDH1KD tx	ELG1 DNA repair	DT40 TDP1 no CPT
CC1(Cc2ccccc2OC(F)(F)F)C(=O)Nc2cc(-c3ccccc3Cl)ccc21 (stereo not drawn)	u	u	-14.9	u	x	u
CC1CCC(C(C)C)C(=O)/C1=C/c1ccc(N)cc1 (stereo not drawn)	-5.2%	14.6µM*	3.3	u	u	13µM*
COc1ccc(-n2nc3cc(C)c(NC(=O)c4ccc(-c5ccc(Cl)cc5)o4)cc3n2)cc1	x	-0.1%	x	x	x	-4.3%
COC(=O)C1=C(C(=O)OC)N2C=CC=CC2(C)C(C(=O)OC)=C1C(=O)OC (stereo not drawn)	11.6%	-11.1%	2.3	7.0%	3.7%	-13.7%
CCc1nnc(NS(=O)(=O)c2ccc(N=Cc3c(C)[nH]n(-c4ccc(Cl)cc4)c3=O)cc2)s1	-14.8%	u	-8.6	-3.0%	-2.2%	u
CCOc1cc(NC(=O)c2ccco2)c(OCC)cc1NC(=O)c1ccco1	32.1%	-20.3%	16.7	20.4%	-9.3%	2.91µM*
O=C(Nc1ccc(-c2nc3cccnc3s2)cc1)C1CCCO1 (stereo not drawn)	-22.1%	23.1µM*	11.1	-27.5%	u	20.6µM*
COc1ccc(C(=O)Nc2ccccc2N2CCOCC2)cc1S(=O)(=O)N1CCCC1	7.8%	u	8.1	12.8%	-20.5%	18.4µM*
COC(=O)C1=CN(c2ccc(C)cc2)C(N)=C(C#N)C1c1ccccc1F (stereo not drawn)	-23.5%	u	-11.6	u	x	u
COCC(=O)Nc1cc(C(=O)N2CCN(c3ccccc3)CC2C)c2c(c1)nc(-c1ccncc1)n2C (stereo not drawn)	x	-6.2%[9.04 µM]	x	x	x	-15.2%
CCOC(=O)C1=C(CN2CCC(C)CC2)NC(=O)NC1c1ccc(OC(C)C)cc1 (stereo not drawn)	x	23.1µM*	x	x	x	u
COc1cc([N+](=O)[O-])cc(/C=N/NC(=O)C(C)Nc2cccc(C)c2)c1O (stereo not drawn)	-10.1%	0.9%	0.0	-15.8%	-6.4%	u
CC1(C)C(=O)C2C[C@]3(O)C4=CC(=O)OC(c5ccoc5)[C@]4(C)CCC3[C@](C)(C2=O)C1CC(=O)O (stereo partly drawn)	x	-1.0%	x	x	x	-25.6%
COc1ccc(C)c2sc(N(Cc3cccnc3)C(=O)C3CCCCC3)nc12	x	18.4µM*	x	x	x	14.6µM*
Cc1ccc(Oc2cc([N+](=O)[O-])cc3c2C(=O)Nc2ccccc2O3)cc1	u	u	-17.2	-27.7%	u	14.6µM*
COC(=O)c1sc2nc3c(c(-c4cccs4)c2c1N)CCCC3	23.4%	-14.1%	-1.1	-2.8%	-10.9%	u
Cc1ccccc1NC(=O)Nc1nnc(Cc2ccc([N+](=O)[O-])cc2)s1	-0.2%	-26.0%	-14.1	-22.2%	u	-10.2%
O=[N+]([O-])c1ccc(N2CCN(S(=O)(=O)c3ccccc3)CC2)cc1	-0.6%	u	-0.7	-4.1%	u	u
CCOC(=O)c1nnn(-c2nc(OC)nc(N3CCCCC3)n2)c1-c1ccccc1	x	x	x	x	18.4µM*	x
COc1ccc(-n2c(SCc3nnc(-c4ccccc4)o3)nnc2-c2ccccc2)cc1	-12.6%	-8.3%	-20.5	-17.1%	-18.4%	u
Cc1cc(C)cc(OCC(=O)Nc2ccc(Cl)c(-c3nc4ncccc4o3)c2)c1	x	18.4µM*	x	x	x	u
COc1ccc(CCNCc2ccc(OCC(=O)N3CCCCC3)c(OC)c2)cc1OC	-3.6%	-4.8%	-6.8	8.5%	-2.4%	-9.9%
CCOC(=O)C1(Cc2ccc(Cl)cc2)CCN(CCCn2cccn2)CC1	-18.0%	u	-57.6*	-10.5%	1.8%	20.6µM*
COC(=O)CNC(=O)C(=O)OC	x	4.8%[4.12 µM]	x	x	x	-2.4%[4.12 µM]
COc1ccccc1CCc1nc2ccccc2n1C1CCN(C(=O)c2cc(C)nn2C)CC1	x	0.6%[9.04 µM]	x	x	x	4.6%
SMILES	HT1080NT lethal	DT40 TDP1 CPT	IL-1B inflam inh	HT1080 IDH1KD tx	ELG1 DNA repair	DT40 TDP1 no CPT
Cc1cccc(C(=O)N[C@@H](C)C(=O)N2CCN(c3ncccn3)CC2)c1	0.1%	3.4%	3.4	10.6%	3.4%	-19.3%
CC(=O)c1cccc(NCC(=O)Nc2cc(S(=O)(=O)N3CCCCC3)ccc2C)c1	0.2%	16.4µM*	-4.0	-5.9%	u	u
CCOC(=O)N1CCN(C(=O)c2cc(S(=O)(=O)N3CCCC3)cn2C)CC1	6.7%	-3.7%	1.6	9.3%	u	5.8%
CN1CCCCC1(C)C(=O)NCc1ccc(C(C)(C)C)cc1 (stereo not drawn)	-1.8%	-17.1%	-4.9	-3.2%	x	-7.1%
CCn1c(C(=O)OC)cc2c1ccn2-c1ccc(F)cc1	5.0%	18.4µM*	-21.1	u	u	13µM*
Cc1ccc(CNC(=O)C2CC3Cn4c(nc5cc6ccccc6cc54)C3N2C)o1 (stereo not drawn)	2.1%	18.4µM*	19.3	-2.9%	28.1%	u
COc1ccc2[nH]c3nc(SCc4nnc(-c5ccccc5)o4)nnc3c2c1	u	u	13.0	u	16.4µM*	u
COc1ccc(CN2CCN(C(=O)c3ccccc3F)CC2)c(OC)c1OC	-3.5%	7.6%	5.6	4.4%	x	-24.3%
COc1cc(NC(=O)CNc2cccc(S(=O)(=O)N3CCCC3)c2)cc(OC)c1	1.2%	u	9.2	-12.4%	u	u
COc1ccc2nc(Cl)cc(Cl)c2c1	23.7%	-1.7%	-1.5	19.1%	-2.4%	7.7%
Cc1cccc(C)c1N=C1NN=C(c2ccccc2F)CS1	-3.6%	20.6µM*	0.0	-8.6%	3.7%	20.6µM*
CC12CCC(=O)N1C(C(=O)NNC(=O)COc1ccc(Br)cc1)CS2 (stereo not drawn)	0.8%	0.7%	-4.9	-0.4%	3.9%	-20.2%
Cc1cc(C(=O)NCCc2ccccc2)ccc1[N+](=O)[O-]	12.6%	-9.5%	-6.6	4.9%	u	-17.1%
C=C(C)c1cccc(C(C)(C)NC(=O)N2CCC(C)CC2)c1	-1.3%	18.4µM*	u	6.2%	13.5%	u
O=C(CSc1nnc(-c2ccc(F)cc2)c2ccccc12)Nc1c(F)cccc1F	-25.8%	u	-4.5	-26.8%	-10.9%	u
CCN(CC(=O)Nc1ccc(NC(C)=O)cc1)C(=O)CCN1C(=O)C2CC=CCC2C1=O (stereo not drawn)	6.4%	-1.4%	10.5	2.4%	-6.0%	5.7%
CN1CCC(C2(O)c3ccccc3CCc3ccccc32)CC1	1.8%	18.4µM*	-3.4	2.6%	u	u
NC(COCc1ccccc1)c1csc(NC(=O)Nc2cccc(Cl)c2)n1 (stereo not drawn)	u	23.1µM*	-55.9*	u	x	u
O=C(CCc1nc2cccnc2n1Cc1cccs1)Nc1cccc(Cl)c1	x	16.4µM*	x	x	x	u

Assay outcomes (PubChem)
